Inconclusive results are not listed. A call without a number means that no potency is given here. Active and inactive are the calls of the source. Calls come from the whole dose curve; as a rule, active = well fitted inhibition curve with a large enough effect; inconclusive = small, poorly fitted or top-dose-only effect; inactive = flat fitted curve, though single readings scatter.
Columns and labels:
[1] = biological target: Glutathione peroxidase 1 (Homo sapiens) (UniProt P07203); assay: Primary qHTS Assay for Inhibitors of Recombinant Selenoprotein Glutathione Peroxidase 1 (GPX1) (AID 1845191)
Method in brief: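 Recombinant GPX1 (10 nM final) was preincubated with compound for 30 min at room temperature, then reacted with 1 mM GSH, 0.5 mM CHP, 0.5 mM NADPH and 100 nM glutathione reductase; NADPH fluorescence (340/450 nm) was read at 0 and 15 min.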

[2] = biological target: Phospholipid hydroperoxide glutathione peroxidase GPX4 (Homo sapiens) (UniProt P36969); assay: Primary qHTS Assay for Inhibitors of Recombinant Selenoprotein Glutathione Peroxidase 4 (GPX4) (AID 1845192)
Method in brief: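 GR-coupled readout: 100 nM GR, 1 mM GSH, 0.5 mM NADPH; NADPH fluorescence (ex 340/em 450 nm) read at t=0 and after 15 min RT. GPX4 200 nM, preincubated 30 min with compound; substrate 0.5 mM CHP.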
Note: nearly all actives have a fitted effect of over 65% in size.

Sequence of Phospholipid hydroperoxide glutathione peroxidase GPX4 (Homo sapiens) (P36969 whole entry, looked up): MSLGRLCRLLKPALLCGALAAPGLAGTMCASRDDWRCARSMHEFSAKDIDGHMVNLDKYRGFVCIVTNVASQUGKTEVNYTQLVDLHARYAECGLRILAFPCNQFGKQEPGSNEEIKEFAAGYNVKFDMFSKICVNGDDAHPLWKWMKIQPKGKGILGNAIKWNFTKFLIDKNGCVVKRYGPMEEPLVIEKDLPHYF
Sequence of Glutathione peroxidase 1 (Homo sapiens) (P07203 whole entry, looked up): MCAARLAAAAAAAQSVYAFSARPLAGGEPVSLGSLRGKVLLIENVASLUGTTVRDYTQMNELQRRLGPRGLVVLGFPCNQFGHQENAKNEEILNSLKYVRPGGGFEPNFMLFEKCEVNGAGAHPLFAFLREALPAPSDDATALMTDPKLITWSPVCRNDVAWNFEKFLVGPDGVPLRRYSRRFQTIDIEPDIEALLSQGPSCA

| Structure (SMILES) | Potency [1] | Potency [2] |
| --- | --- | --- |
| O=c1ccn([C@@H]2O[C@H](COP(=O)(O)OP(=O)(O)O)[C@@H](O)[C@H]2O)c(=O)[nH]1 | inactive | inactive |
| CC1CNCCN1S(=O)(=O)c1cccc2cnccc12 (stereo not drawn) | inactive | inactive |
| Cn1c(=O)c2[nH]c(C3CCCC3)nc2n(C)c1=O | inactive | inactive |
| COc1ccc(-c2cc3ncc(C)n3c(Nc3ncccc3C(N)=O)n2)cc1OC | inactive | inactive |
| N=C(N)c1ccc(N)cc1 | inactive | inactive |
| NCCCCN=C(N)N | inactive | inactive |
| CCCCC[C@H](CC(=O)NO)C(=O)N[C@H](C(=O)N1CCC[C@H]1CO)C(C)C | inactive | inactive |
| CCCCCCCC/C=C\CCCCCCCC(=O)NCCc1ccc(O)c(O)c1 | inactive | inactive |
| Brc1c(Br)c(Br)c2[nH]cnc2c1Br | inactive | inactive |
| CCC(=O)N1CCN(C(=O)c2ccccc2)CC1 | inactive | inactive |
| CC1=C(/C=C/C(C)=C/C=C/C(C)=C\C(=O)O)C(C)(C)CCC1 | inactive | inactive |
| OC1(c2ccc(Cl)cc2)CCN(Cc2c[nH]c3ccccc23)CC1 | inactive | – |
| Cc1cccc(C(=O)NCN2CCN(c3ccccc3C#N)CC2)c1 | inactive | inactive |
| N#C/C(=C\c1ccc(O)c(O)c1)C(=O)NCCCNC(=O)/C(C#N)=C/c1ccc(O)c(O)c1 | inactive | inactive |
| CC(C)Cn1c(=O)n(C)c(=O)c2[nH]cnc21 | inactive | inactive |
| O=C1Nc2ccc(I)cc2/C1=C/c1cc(Br)c(O)c(Br)c1 | inactive | – |
| Cc1cccc(C)c1OCC(N)C(C)C (stereo not drawn) | inactive | inactive |
| O=C(OCCN1CCOCC1)C1(c2ccccc2)CCCCC1 | inactive | inactive |
| NC(N)=NC(N)=Nc1ccccc1 | inactive | inactive |
| NC(N)=[N+]1CCc2ccccc2C1 | inactive | inactive |
| Cc1cc2c(cc1Cl)N(C(=O)Nc1ccnc3ccccc13)CC2 | inactive | inactive |
| Nc1nc2[nH]c(=O)cnc2c(=O)[nH]1 | inactive | inactive |
| O=c1[nH]c2ccccc2c2ccccc12 | inactive | inactive |
| CC(C)(CO)Cc1cc(C(C)(C)C)c(O)c(C(C)(C)C)c1 | inactive | inactive |
| O=c1onc2cnc3ccccc3n12 | inactive | inactive |

| Structure (SMILES) | Potency [1] | Potency [2] |
| --- | --- | --- |
| CC[C@H](NC(=O)c1c(C)c(-c2ccccc2)nc2ccccc12)c1ccccc1 | inactive | – |
| Nc1ccc(-c2nc3ccc(-c4nc5ccc(N)cc5[nH]4)cc3[nH]2)cc1 | inactive | inactive |
| Cc1nc(N=Nc2ccc(S(=O)(=O)O)cc2S(=O)(=O)O)c(COP(=O)(O)O)c(C=O)c1O | inactive | inactive |
| O=C(O)[C@H]1NCCC[C@H]1C(=O)O | inactive | inactive |
| NCCS(=O)O | inactive | inactive |
| CCC1(O)CC2CN(CCc3c([nH]c4ccccc34)[C@@](C(=O)OC)(c3cc4c(cc3OC)N(C=O)C3[C@]45CCN4CC=C[C@@](CC)([C@@H](OC(C)=O)[C@]3(O)C(=O)OC)[C@H]45)C2)C1 (stereo partly drawn) | inactive | inactive |
| OC[C@H]1O[C@@H](n2cnc3cncnc32)[C@H](O)[C@@H]1O | inactive | inactive |
| CSc1nc(N)c2ncn([C@@H]3O[C@H](COP(=O)(O)OP(=O)(O)O)C(O)[C@H]3O)c2n1 (stereo partly drawn) | inactive | – |
| CCCn1c(=O)c(C)cn2nc(N)nc12 | inactive | – |
| O=C(O)/C(=C/c1c(C(=O)O)[nH]c2cc(Cl)cc(Cl)c12)c1ccccc1 | inactive | inactive |
| N[C@H](C(=O)O)c1cc(O)cc(O)c1 | inactive | inactive |
| C#CCn1c(=O)c2c(ncn2C)n(C)c1=O | inactive | inactive |
| CCc1ccc2c(-c3cccc(Cl)c3)nc(=O)n(CC)c2n1 | inactive | inactive |
| NCCC1CCCC(CCN)N1 (stereo not drawn) | inactive | inactive |
| O=C(O)Cc1ccc(O)c(O)c1 | inactive | inactive |
| NC(N)=NC(N)=Nc1cccc(Cl)c1 | inactive | inactive |
| CC(=O)C(C)=O | inactive | inactive |
| Cn1ccnc1 | inactive | inactive |
| CCCn1c(=O)c2[nH]c(C3CCCC3)nc2n(CCC)c1=O | inactive | inactive |
| CC(/C=C/c1cccc(Oc2ccc(F)cc2)c1)N(O)C(N)=O (stereo not drawn) | inactive | inactive |
| CCCCCC[C@@H]([C@@H](C)O)n1cnc2c(N)ncnc21 | inactive | inactive |
| NCCCNCCCCNCCCN | inactive | inactive |
| N[C@@H](Cc1ccc(O)c(I)c1)C(=O)O | inactive | inactive |
| CCCCCCCCCC[Si](C)(C)CCC(=O)NC(Cc1ccc(C)cc1)c1ccccc1 (stereo not drawn) | inactive | inactive |
